Data on nine compounds can be found in PubChem BioAssay (NCI).

Holding throughout (assay): NCI-60 one-dose screen, 48 h (100 = growth as untreated, 0 = no growth, -100 = all killed)
For one test, the system named is RPMI-8226 leukemia. The settings on record: 10 µM unless noted.
The test system of the next test is OVCAR-8 ovarian. The settings on record: 10 µM unless noted.
Another test has as its system OVCAR-5 ovarian. The following applies: 10 µM unless noted.
The subject of a further test is OVCAR-4 ovarian. The following applies: 10 µM unless noted.
The next test has as its system SK-OV-3 ovarian. The following applies: 10 µM unless noted.
The subject of the next test is IGROV1 ovarian. The following applies: 10 µM unless noted.
For the next test, the system named is OVCAR-3 ovarian. The settings on record: 10 µM unless noted.
Another test deals with HS 578T breast. The settings on record: 10 µM unless noted.
Another test has as its system NCI/ADR-RES ovarian. The settings on record: 10 µM unless noted.
A further test concerns T-47D breast. The following applies: 10 µM unless noted.
A further test deals with MDA-MB-435 melanoma. The following applies: 10 µM unless noted.
A further test concerns SW-620 colon. The settings on record: 10 µM unless noted.
The subject of the next test is MCF7 breast. The settings on record: 10 µM.
For another test, the system named is HCT-116 colon. The settings on record: 10 µM unless noted.
The test system of another test is HCC-2998 colon. The following applies: 10 µM unless noted.
Another test concerns KM12 colon. The following applies: 10 µM unless noted.
The subject of another test is BT-549 breast. The following applies: 10 µM unless noted.

Molecules are shown by their SMILES. This is part of a sample that, as a whole, favours compounds with a hit. Of some 83,000 tested, about 20% had one in any assay.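 Method: cells in 96-well plates; compound added at one concentration; 48 h incubation; percent growth measured; values under 10 scored active.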 Values without a mark were called inactive. Calls of active or inactive are those of the source.

Turning to `O=c1oc2ccc(I)cc2c(=O)n1-c1ccc(Br)cc1F`, the growth was -26.2% (active) with RPMI-8226 leukemia; 8.2% (active) in the test with OVCAR-8 ovarian; 20.7% with OVCAR-5 ovarian; 17.1% with OVCAR-4 ovarian; -9.81% (active) in the test with SK-OV-3 ovarian; 16.3% in the test on IGROV1 ovarian. Moreover, the growth with OVCAR-3 ovarian is 5.84% (active); with HS 578T breast, -4.87% (active); in the test with NCI/ADR-RES ovarian, 7.59% (active); with T-47D breast it was -7.37% (active); in the test with MDA-MB-435 melanoma, -3.14% (active); in the test with SW-620 colon, 8.98% (active). In addition, the growth with MCF7 breast is 1.77% (active); with HCT-116 colon, 0.474% (active); in the test on HCC-2998 colon, 16.2%; with KM12 colon it was -4.63% (active).
On to `O=C(c1ccccc1)N(C(=S)NCCc1ccc(Cl)cc1)c1ccc(Cl)cc1`, for which the growth in the test on RPMI-8226 leukemia is 62.5%; in the test with OVCAR-8 ovarian, 41.1%; in the test on OVCAR-5 ovarian, 81.3%; in the test on OVCAR-4 ovarian, 88.8%; in the test on SK-OV-3 ovarian, 104%; with IGROV1 ovarian it was 87.4%. For the same compound, the growth is 27.7% in the test with OVCAR-3 ovarian; 62.5% in the test with HS 578T breast; 101% in the test on NCI/ADR-RES ovarian; 45.5% in the test with T-47D breast; 37.9% with MDA-MB-435 melanoma; 62.8% in the test on SW-620 colon. Also, the growth with MCF7 breast is 20.8%; in the test with HCT-116 colon, 45.3%; in the test with HCC-2998 colon it was 61.9%; in the test on KM12 colon it was 26.8%.
Turning to `COc1cccc(C2=NN3C(C2)c2ccccc2OC3c2ccc(/C=C3\SC(=O)NC3=O)cc2)c1` (stereo not given), the growth in the test on RPMI-8226 leukemia is 99.4%; in the test on OVCAR-8 ovarian, 94.8%; in the test on OVCAR-5 ovarian it was 108%; with OVCAR-4 ovarian, 103%; in the test with SK-OV-3 ovarian, 96.8%; in the test with IGROV1 ovarian, 100%. The growth in the test with OVCAR-3 ovarian is 102%; with HS 578T breast, 96.4%; with NCI/ADR-RES ovarian it was 111%; in the test with T-47D breast it was 100%; with BT-549 breast it was 97.1%; with MDA-MB-435 melanoma, 105%. In addition, the growth in the test on SW-620 colon is 97.8%; with MCF7 breast, 90.7%; in the test on HCT-116 colon, 109%; with KM12 colon it was 94.6%.
On to `O=c1oc2ccc(F)cc2c(=O)n1-c1ccc(Br)cc1F`, for which the growth with RPMI-8226 leukemia is -22.3% (active); in the test with OVCAR-8 ovarian it was 8.64% (active); in the test on OVCAR-5 ovarian, 21.8%; in the test on OVCAR-4 ovarian it was 11.9%; in the test with SK-OV-3 ovarian, -3.03% (active); with IGROV1 ovarian, 17%. Also, the growth with OVCAR-3 ovarian is 5.94% (active); in the test on HS 578T breast it was -3.75% (active); with NCI/ADR-RES ovarian, 6.34% (active); in the test on T-47D breast it was -12.3% (active); in the test with MDA-MB-435 melanoma it was 0.521% (active); in the test with SW-620 colon, 10.2%. Besides, the growth in the test on MCF7 breast was -3.48% (active); in the test with HCT-116 colon it was 2.22% (active); with HCC-2998 colon, 13.4%; in the test on KM12 colon, 0.328% (active).
Turning to `O=c1c2cc(F)cc(Cl)c2sc2c(Cl)nc3ccccc3c12`, the growth in the test with RPMI-8226 leukemia is 115%; with OVCAR-8 ovarian, 102%; with OVCAR-5 ovarian it was 95.5%; in the test with OVCAR-4 ovarian it was 98.7%; with SK-OV-3 ovarian, 95%; in the test on IGROV1 ovarian, 74.8%. The growth is 108% in the test on OVCAR-3 ovarian; 88.4% with HS 578T breast; 98.3% with NCI/ADR-RES ovarian; 91.8% in the test with T-47D breast; 110% with MDA-MB-435 melanoma; 97.7% with SW-620 colon. The growth with MCF7 breast was 77.1%; in the test with HCT-116 colon it was 104%; with HCC-2998 colon, 104%; in the test with KM12 colon it was 101%.
For `O=S1(=O)N(Cc2ccccc2)[C@@H](Cc2ccccc2)[C@H](O)[C@H](O)[C@H](Cc2ccccc2)N1Cc1ccccc1`, the growth in the test on RPMI-8226 leukemia is -7.2% (active); with OVCAR-8 ovarian, 7.06% (active); with OVCAR-5 ovarian it was 41.1%; in the test with OVCAR-4 ovarian, 15.4%; with SK-OV-3 ovarian, 6.58% (active); with IGROV1 ovarian, 10.3%. In addition, the growth with OVCAR-3 ovarian was -22% (active); with HS 578T breast it was 19.7%; with NCI/ADR-RES ovarian, -7.86% (active); with T-47D breast, 7.87% (active); in the test with BT-549 breast, 15.7%; with MDA-MB-435 melanoma it was -4.2% (active). Moreover, the growth with SW-620 colon was 9.22% (active); in the test on HCT-116 colon, -36.5% (active); in the test with HCC-2998 colon, -45.7% (active); in the test on KM12 colon it was -41.7% (active).
Regarding `O=C(Nc1ccc(F)cc1F)c1cc(I)ccc1O`, the growth in the test with RPMI-8226 leukemia is -2.64% (active); in the test on OVCAR-8 ovarian it was 11.8%; with OVCAR-5 ovarian it was 32.6%; in the test on OVCAR-4 ovarian, 20.1%; in the test with SK-OV-3 ovarian, -13.8% (active); in the test with IGROV1 ovarian it was 22%. In addition, the growth with OVCAR-3 ovarian was 8.96% (active); in the test on HS 578T breast it was 10%; with NCI/ADR-RES ovarian it was 8.58% (active); in the test with T-47D breast, -9.33% (active); in the test on MDA-MB-435 melanoma, 5.35% (active); in the test on SW-620 colon, 14.5%. Besides, the growth in the test with MCF7 breast was 5.52% (active); in the test on HCT-116 colon, 6.45% (active); in the test on HCC-2998 colon, 24.4%; with KM12 colon it was 6.2% (active).
With `COc1ccc(C(O)(CCC(C)C)C(CN2CCOCC2)c2ccc(Cl)cc2)cc1` (stereo not given), the growth in the test on RPMI-8226 leukemia is 46.8%; in the test with OVCAR-8 ovarian it was 67.1%; with OVCAR-5 ovarian, 103%; in the test with OVCAR-4 ovarian, 84.6%; in the test with SK-OV-3 ovarian, 97.7%; in the test on IGROV1 ovarian, 85.1%. Further, the growth in the test on OVCAR-3 ovarian was 6.49% (active); in the test with HS 578T breast it was 103%; in the test on NCI/ADR-RES ovarian, 29.4%; with T-47D breast it was 87.5%; in the test with BT-549 breast, 62.2%; in the test on SW-620 colon it was 28.5%. Also, the growth is 55.6% in the test with MCF7 breast, 26.6% with HCT-116 colon, 64.6% with HCC-2998 colon and 48% with KM12 colon.
For `O=c1[nH]nnc2c1ncn2C1OC(CO)C(O)C1O` (stereo not given), the growth in the test on RPMI-8226 leukemia is 37.6%; in the test on OVCAR-8 ovarian, 95.9%; in the test on OVCAR-5 ovarian it was 87.4%; with OVCAR-4 ovarian it was 35.9%; in the test with SK-OV-3 ovarian, 14.5%; with IGROV1 ovarian, 32.7%. The growth with OVCAR-3 ovarian is 41.7%; in the test on HS 578T breast, 103%; with NCI/ADR-RES ovarian, 39.5%; in the test on T-47D breast it was 77.1%; in the test on BT-549 breast it was 97.7%; in the test on MDA-MB-435 melanoma, 76.5%. Also, the growth with SW-620 colon was 63.3%; in the test with MCF7 breast, 63.9%; in the test with HCT-116 colon it was 51.8%; in the test on HCC-2998 colon, 34.4%; in the test with KM12 colon it was 60.7%.
